# Results: PMC4336329 (PLoS ONE, 2015)
# The campaign covered roughly 310,000 compounds. About 2,200 (0.71%) showed an effect of 50% or more. Effects have a minus sign here. Many of the other results were omitted from the sample, so strong results are more common in it than they were.
# Biological target: human ether-à-go-go-related gene (hERG) potassium channel (human, UniProt Q12809)
# Experiment: primary screen, population patch clamp on CHO cells stably expressing hERG; higher = less effect of the substance
# Method: Briefly, Chinese hamster ovary (CHO) cells stably expressing the hERG channel were dislodged from tissue culture flasks and dispensed into PPC plates. […] During the recording, background leak currents were estimated by a 100 ms step to -80 mV from an initial holding potential of -70 mV and subtracted from the subsequent current measurement. The campaign was conducted in two phases using slight differences in recording protocol. In the first phase, the initial voltage pulse used a 100 ms step to -30 mV from a holding potential of -70 mV, a 2 s conditioning step to +25 mV, and a 2 s test step to -30 mV. During the second phase of the screen, the potential during the conditioning step was raised to +45 mV. In both phases of the campaign, a secondary voltage pulse was applied using the same parameters as the second phase initial pulse. The initial and secondary pulses were applied in the absence of compound, and upon application of 1 μM and 10 μM test concentrations. Small molecule effects on hERG current density were quantified by […].
# Chain of human ether-à-go-go-related gene (hERG) potassium channel (Q12809 whole entry, looked up): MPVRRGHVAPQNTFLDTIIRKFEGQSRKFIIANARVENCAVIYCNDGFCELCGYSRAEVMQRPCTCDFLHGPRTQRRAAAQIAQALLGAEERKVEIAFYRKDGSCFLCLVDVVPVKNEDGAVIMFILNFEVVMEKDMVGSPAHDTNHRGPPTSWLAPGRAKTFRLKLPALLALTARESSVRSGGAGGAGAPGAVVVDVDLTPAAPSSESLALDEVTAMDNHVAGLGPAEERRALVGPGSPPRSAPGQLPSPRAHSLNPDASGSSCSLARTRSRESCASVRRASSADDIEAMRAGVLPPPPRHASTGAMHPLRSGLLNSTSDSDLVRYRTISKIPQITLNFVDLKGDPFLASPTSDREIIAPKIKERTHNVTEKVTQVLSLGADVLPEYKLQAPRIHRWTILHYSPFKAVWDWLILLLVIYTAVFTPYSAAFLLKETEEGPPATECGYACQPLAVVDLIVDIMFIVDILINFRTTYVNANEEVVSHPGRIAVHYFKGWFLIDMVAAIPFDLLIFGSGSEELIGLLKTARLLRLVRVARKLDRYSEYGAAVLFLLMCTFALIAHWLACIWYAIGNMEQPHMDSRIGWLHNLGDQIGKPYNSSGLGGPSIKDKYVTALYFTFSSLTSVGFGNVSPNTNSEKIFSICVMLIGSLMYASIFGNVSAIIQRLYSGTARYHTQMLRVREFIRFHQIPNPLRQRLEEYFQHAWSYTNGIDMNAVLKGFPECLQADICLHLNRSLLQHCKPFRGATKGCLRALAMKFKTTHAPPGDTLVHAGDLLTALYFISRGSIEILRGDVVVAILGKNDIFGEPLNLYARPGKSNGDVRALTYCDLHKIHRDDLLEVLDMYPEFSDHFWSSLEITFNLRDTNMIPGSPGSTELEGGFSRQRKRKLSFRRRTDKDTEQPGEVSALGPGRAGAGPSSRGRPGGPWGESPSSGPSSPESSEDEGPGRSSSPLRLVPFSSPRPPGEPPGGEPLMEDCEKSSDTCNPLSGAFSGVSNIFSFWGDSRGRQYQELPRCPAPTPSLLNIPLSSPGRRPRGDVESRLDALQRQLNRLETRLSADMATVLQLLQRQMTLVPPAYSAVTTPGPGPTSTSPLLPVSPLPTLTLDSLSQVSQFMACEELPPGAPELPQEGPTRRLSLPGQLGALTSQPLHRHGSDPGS
row,SMILES,"hERG current change (%, negative = inhibition) at 1uM [%]"
1,Cn1c(Nc2ccc(F)cc2)nc2ccccc21,-77.5
2,COc1ccc(C(=O)NC2CC2)cc1OC1CCN(Cc2cnn(C)c2)CC1,6.61
3,CCOc1ccc(C(=O)n2cnnc2N)cc1,16.9
4,O=C1CC2(CCN(C(=O)c3c(F)cccc3Cl)CC2)Oc2ccccc21,-4.7
5,COc1ccc(-n2cc(CNC3CCN(C)CC3)c(-c3cccc(F)c3)n2)cc1,-64.4
6,Clc1cccc(Cl)c1CN1CCN(c2ccccc2)CC1,15.9
7,CC(NC(=O)CSCc1ccc(Br)cc1)c1ccccc1 (stereo not drawn),9.08
8,CCc1cc(=O)oc2c(C)c(OCC(=O)NCCN3CCOCC3)ccc12,12.8
9,COCCNC(=O)c1cccc(OC2CCN(Cc3ccc(C(C)C)cc3)CC2)c1,-11.3
10,O=C(Nc1ccnn1C1CCN(C2CCCCC2)CC1)c1ccccc1,12.1
11,CCOc1ccc(NC(=O)c2c3c(nc4ccccc24)CCC3)cc1,10.9
12,CC1(C)CC(NC(=O)Cc2ccc(Cl)cc2)CC(C)(C)N1,16.7
13,O=C(CNC(=O)c1ccc(F)cc1)c1ccc(Cl)cc1,19.6
14,CCc1nc2scc(-c3ccccc3)c2c(=O)n1N,2.81
15,CCN(C(=O)CSc1nc2cc(Cl)ccc2c(=O)n1CC(C)C)C1CCS(=O)(=O)C1 (stereo not drawn),10.7
16,OCC1(CCc2ccccc2)CCN(Cc2cc(Cl)ccc2O)CC1,-5.01
17,C=CCNc1cccc(Br)c1,12.5
18,Cc1ccc(C(=O)NCCN2C3=NC[C@H](Cc4ccc(O)cc4)N3C[C@H]2Cc2ccc(O)cc2)cc1Br,-9.94
19,Clc1ccc2c(c1)C(c1ccccc1Cl)=NCc1nnc(N3CCN(CCOc4ccccc4)CC3)n1-2.O=C(O)/C=C/C(=O)O,-50.8
20,Cc1nc2c(n1C1CCCCC1)C(=O)c1ccccc1C2=O,19.1
21,O=C(NCCc1ccc(Cl)cc1)c1cccnc1,9.38

row,SMILES,"hERG current change (%, negative = inhibition) at 1uM [%]"
1,Cc1ccc(S(=O)(=O)N(CC(=O)NCc2cccnc2)c2ccc(F)cc2)cc1,-38.1
2,CC(C)Oc1ccc(C(=O)OCC(=O)NCCNC(=O)COC(=O)c2ccc(OC(C)C)cc2)cc1,8.62
3,CC1CCc2nc3ccccc3c(C(=O)OCC(=O)NC3CCS(=O)(=O)C3)c2C1 (stereo not drawn),13
4,COc1ccc(C(=O)N2CCN(c3ccc(F)cc3)CC2)cc1S(=O)(=O)NC1CC1,-17.3
5,O=C1N=c2ccccc2=C1c1sc(=S)n(CC2CCCO2)c1O (stereo not drawn),10.8
6,O=C1CC2(CCN(C(=O)c3ccccc3F)CC2)Oc2ccccc21,-47.9
7,COc1ccc(NC(=O)N2CC(C)OC(C)C2)cc1OC (stereo not drawn),9.39
8,O=C(c1ccc(Cl)s1)N1CCCC(N2CCN(c3ccc(F)cc3)CC2)C1 (stereo not drawn),-63.2
9,O=C(Nc1ccc2c(c1)OCCO2)C1CCN(C(=O)c2ccc([N+](=O)[O-])cc2)CC1,-16.3
10,Cc1cc(C)cc(N(C(=O)CCC(=O)Nc2ccccn2)C(C(=O)NC(C)C)c2ccc(O)cc2)c1 (stereo not drawn),1.99
11,O=C(N/C(=C\c1cccc([N+](=O)[O-])c1)C(=O)N1CCOCC1)c1cccc(Br)c1,7.37
12,O=C(O)C1CCC(=O)N1C1c2ccccc2Oc2ccccc21 (stereo not drawn),7.76
13,COc1cccc(CN(C(=O)CN2C(=O)c3ccccc3S2(=O)=O)C(C(=O)NCC2CCCO2)c2ccco2)c1 (stereo not drawn),-50.1
14,NC(=O)c1c(NC(=O)Cn2cc([N+](=O)[O-])cn2)sc2c1CCCC2,2.68
15,O=C(Cc1ccc(Br)cc1)Nc1cccc(-c2cn3c(n2)SCC3)c1,12.2
16,CSc1ccc(C2CC(=O)Nc3nc(SC)[nH]c(=O)c32)cc1 (stereo not drawn),17
17,COC(=O)Cc1ccc(NC(=S)N2CCN(C(=O)C3CCCO3)CC2)cc1 (stereo not drawn),5.7
18,CN1CCN(C(=O)c2cc3sccc3n2CC(=O)c2ccccc2)CC1,-2.93
19,COc1ccc(NC(=O)c2ccc(S(=O)(=O)N3CCCC3)cc2)cc1OC,-102
20,COc1ccc(OCC(=O)Nc2cc(-c3nn4c(C)nnc4s3)ccc2C)cc1,3.66
21,CC(Cc1ccccc1Sc1ccc(O)cc1)N(C)C.CCO.Cl (stereo not drawn),-73.1

row,SMILES,"hERG current change (%, negative = inhibition) at 1uM [%]"
1,COc1ccc(CN(CC(=O)NC2CCCCC2)C(=O)CCCC(=O)Nc2ccccn2)cc1,9.4
2,COc1cc(CN(C)CCc2ccccc2)ccc1OCc1ccccc1,-12.2
3,COc1ccc(/C=C(\NC(=O)c2ccc(C)cc2)C(=O)NCCCn2ccnc2)cc1,-91.7
4,C=CCn1c(O)c(C(C)=NCCN2CCN(C(=S)NC)CC2)c(=O)[nH]c1=O,4.36
5,O=C(CSc1nn(-c2ccc(F)cc2)c(=S)s1)N1CCN(C(=O)c2ccco2)CC1,-64.6
6,Cc1cccn2c(=O)c3cc(C(=O)NCCc4ccccc4)c(=N)n(CC4CCCO4)c3nc12 (stereo not drawn),-91
7,COc1ccccc1-c1noc(CSc2nc(C)cc(=O)[nH]2)n1,19.4
8,CCOC(=O)C1=CC[C@H]2c3c(c4ccccc4n3C)C[C@H]1N2C,15.5
9,Cc1cc(N2CCN(c3ccccc3)CC2)n2cc(-c3ccccc3)nc2n1,-16.4
10,COc1ccc(C(=O)N/C(=C\c2ccccc2)C(=O)NC(CC(C)C)C(=O)O)cc1 (stereo not drawn),21.4
11,Cc1ccc(NC(=O)CSc2nnc(-c3cccnc3)n2CCN2CCCCC2)cc1,-53.7
12,C[C@@H](C(=O)Nc1ccc2ccccc2c1)[C@H]1C[C@]1(C)[C@H](NS(=O)(=O)c1ccc(-c2ccccc2)cc1)c1ccccc1,-8.41
13,O=C(CCN1C(=O)/C(=C/C=C/c2ccccc2)SC1=S)Nc1nccs1,-3
14,CCN(CCCNC(=O)CCn1c(=S)[nH]c2cc3c(cc2c1=O)OCO3)c1cccc(C)c1,11.5
15,CCC(C)(C)n1nnnc1C(c1ccc2ncccc2c1)N1CCN2CCCC2C1 (stereo not drawn),8.16
16,COc1cc(SC)ccc1C(=O)OCC(=O)NC1CCCC1,9.49
17,COCCNC(=S)Nc1ccc2nc(N3CCCC3)cc(C)c2c1,-50.5
18,COc1ccc(C2NN=C(c3ccc(C)cc3)S2)cc1OC (stereo not drawn),16.1
19,FC(F)(F)C(Oc1nc(Nc2ccc(Cl)cc2)nc(N2CCOCC2)n1)C(F)(F)F,11.9
20,Cn1c(=O)c2c(nc(SCCN3CCOCC3)n2Cc2ccccc2Cl)n(C)c1=O,-8.97
21,Cc1ccc(S(=O)(=O)N2CCCCC2)cc1NC(=O)CN1CC=C(c2ccccc2)CC1,-0.529

row,SMILES,"hERG current change (%, negative = inhibition) at 1uM [%]"
1,CC(C)C[NH+]=c1cc(-c2ccccc2)oc2ccc(Cl)cc12.F[B-](F)(F)F,-81.1
2,CSc1ccc(/C=N/NC(=O)CN2CCN(Cc3ccc(C)cc3)CC2)cc1,2.67
3,O=C(OCC(=O)N1CCCC1)c1ccc(S(=O)(=O)Nc2ccccc2)cc1,-0.807
4,CO/N=C/C=C1/N(C)c2ccccc2C1(C)C,12.5
5,COc1ccc(C(=O)NCc2ccc3c(c2)OCO3)c(OC)c1,13.6
6,CCOC(=O)CSc1nc2ccccc2c(=O)n1CC,-1.18
7,COc1ccc(C(=O)NCc2nnc(SCC(=O)NCc3ccco3)o2)cc1OC,14.2
8,Cc1ccccc1C(=O)Nc1ccnn1C1CCN(Cc2cnn(C(C)C)c2)CC1,-27.3
9,O=C(CN1CCN(Cc2ccccc2)CC1)Nc1ccc(Cl)cc1,-32.3
10,Cn1c(SCC(=O)NCc2ccco2)nnc1-c1cccs1,8.99
11,COc1ccccc1OCC(O)Cn1c(=N)n(Cc2ccccc2)c2ccccc21.Cl (stereo not drawn),-39.6
12,CCN1CCN(c2nc(Nc3ccc(OC)cc3)nc(N)c2[N+](=O)[O-])CC1,1.06
13,c1ccc2c(N3CCCC3)nc(-c3ccncc3)nc2c1,1.09
14,COc1ccc(OCC(=O)N2CCN(C(=O)COc3ccc(Br)cc3)CC2)cc1,-56.9
15,CCCCN(C)CCCNC(=O)c1cc(-c2cccs2)nc2ccccc12,-80.8
16,O=c1c(C=NCCCO)c(-c2ccccc2)[nH]n1-c1nc2ccccc2s1,-2.36
17,CCOc1ccc(NC(=O)CN2CCN(CC(=O)Nc3ccc(F)c(F)c3)CC2)cc1,-87.9
18,COc1ccc(CN2CCCC(C(=O)c3cccc(OC(C)C)c3)C2)cc1Cn1cccn1 (stereo not drawn),-3.41
19,CCOc1ccc(CN2CCN(CCCc3ccccc3)CC2CCO)cc1 (stereo not drawn),-80.9
20,Cc1cc(NC(=O)CCC(=O)NNC(=O)c2ccc(C(C)(C)C)cc2)no1,6.49
21,CCOc1ccccc1N1CC(O)=C(c2nc3ccccc3s2)C1=N,5.48
